Results from publication PMC5540273 (PLoS ONE, 2017).
“And” between values parts separate entries of the source, which are not always exact repeats. Identical values can stand only once. Like-named read-outs stand apart in the source and are kept apart here.

How the values were obtained:
[1] = test system: CDK4-cyclinD3; conditions: concentration: 1 μM, replicates: in singlicate; n = 1
[2] = test system: CDK4; conditions: concentration: 1 μM, replicates: in singlicate, n = 1
[3] = test system: CDK5; conditions: concentration: 1 μM, replicates: in singlicate; n = 1
[4] = test system: CDK7; conditions: concentration: 1 μM, replicates: in singlicate, n = 1
[5] = test system: CDK8; conditions: concentration: 1 μM, replicates: in singlicate, n = 1
[6] = test system: CDK9; conditions: concentration: 1 μM, replicates: in singlicate, n = 1
[7] = test system: CDKL1; conditions: concentration: 1 μM, replicates: in singlicate, n = 1
[8] = test system: CDKL2; conditions: concentration: 1 μM, replicates: in singlicate, n = 1
[9] = test system: CDKL3; conditions: concentration: 1 μM, replicates: in singlicate, n = 1
[10] = test system: CDKL5; conditions: concentration: 1 μM, replicates: in singlicate; n = 1
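Note: KINOMEscan kinase panel screen.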

Compound	%Inh [1] [%]	%Inh [2] [%]	%Inh [3] [%]	%Inh [4] [%]	%Inh [5] [%]	%Inh [6] [%]	%Inh [7] [%]	%Inh [8] [%]	%Inh [9] [%]	%Inh [10] [%]	%Inh ([2]; 1 µM)	%Inh ([4]; 1 µM)	%Inh ([5]; 1 µM)	%Inh ([7]; 1 µM)	%Inh ([8]; 1 µM)	%Inh ([9]; 1 µM)	%Inh ([6]; 1 µM)
COc1ccc(CNC(=O)NC2CCN(c3ccnc(Nc4ccc(OC)cc4)n3)C2)cc1 (centres unmarked) [GSK1379727]	0	48	0	0	42	0	4	21	0	0	–	–	–	–	–	–	–
COc1ccc(COc2cc(-n3cnc4ccccc43)sc2C(N)=O)cc1 [GSK1024304]	0	40	0	0	29	0	7	18	0	0	–	–	–	–	–	–	–
O=C(NCCCN1CCOCC1)c1cccc(Nc2nccc(Nc3ccc(Oc4ccccc4)cc3)n2)c1 [GW663929]	0	16	0	20	34	19	5	28	0	0	–	–	–	–	–	–	–
COc1ccc(Nc2ncc(C#N)c(Nc3ccccc3C(N)=O)n2)cc1N1CCN(C)CC1.Cl [GSK1558669]	90	93.9	99.7	99.8	0	72	89	94.7	0	29	–	–	–	–	–	–	–
Cl.Cl.Cl.Fc1ccc(-c2ncn(C3CCNCC3)c2-c2ccnc(Nc3ccccc3)n2)cc1 [SB-238039]	0	–	0	–	–	0	–	–	–	0	18% and 19%	19% and 33%	49% and 19%	34% and 37%	0% and 29%	5% and 15%	–
Fc1ccc(-c2ncn(CCCN3CCOCC3)c2-c2ccccn2)cc1 [SB-211742]	0	0	0	0	29	0	40	49	4	5	–	–	–	–	–	–	–
Cc1cccc(Cn2ccn3c(=O)cc(N4CCOCC4)nc23)c1 [GSK2297542]	0	6	0	0	31	0	20	29	0	0	–	–	–	–	–	–	–
O=c1cc(N2CCOCC2)nc2n(Cc3cccc(C(F)(F)F)c3)ccn12 [GSK2297543]	7	12	0	0	16	0	0	20	0	0	–	–	–	–	–	–	–
Cc1ccc(C(=O)NCC(N)=O)cc1-n1c(C)cc(OCc2ccc(F)cc2F)c(Br)c1=O	0	0	0	0	8	0	44	3	9	0	–	–	–	–	–	–	–
O=C1NC(=O)C(N2CCc3ccccc32)=C1c1cccc(Cl)c1 [SB-408010]	0	0	7	9	0	0	0	11	0	0	–	–	–	–	–	–	–
Fc1ccc(-c2nn3c(OCC(F)(F)F)cccc3c2-c2ccncc2)cc1 [GW514784]	0	46	0	0	57	0	8	4	0	0	–	–	–	–	–	–	–
Cc1nnc(-c2ccc(C)c(-c3ccc(C(=O)Nc4ccc(NS(C)(=O)=O)cc4)cc3)c2)o1 [GW702865]	0	0	0	0	28	0	5	18	0	0	–	–	–	–	–	–	–
O=c1cc(N2CCOCC2)nc2n(Cc3cccc4ccccc34)ccn12 [GSK2333389]	0	0	0	0	13	1	0	4	0	0	–	–	–	–	–	–	–
NS(=O)(=O)CCc1cccc(Nc2nccc(-c3c(-c4cccc(NC(=O)c5c(F)cccc5F)c4)nn4ccccc34)n2)c1 [GSK336735]	0	19	0	0	0	0	0	25	0	1	–	–	–	–	–	–	–
NCCNS(=O)(=O)c1ccc(-c2ccnc3[nH]ccc23)cc1 [GSK977617]	0	–	0	–	–	–	–	–	0	0	34% and 27%	85% and 74%	20% and 19%	10% and 1%	0% and 8%	–	5% and 26%
NS(=O)(=O)c1cccc(-c2ccc3nccc(-c4cccc(S(N)(=O)=O)c4)c3c2)c1 [GW867253]	0	19	0	4	36	0	27	16	20	5	–	–	–	–	–	–	–
Cn1cc(-c2ccc3c(c2)CCN3C(=O)Cc2ccccc2Cl)c2c(N)ncnc21 [GSK2608885]	0	22	0	1	7	0	0	17	0	10	–	–	–	–	–	–	–
CNc1ncnc2[nH]ncc12 [SKF-18355]	0	17	0	0	0	0	8	30	19	3	–	–	–	–	–	–	–
COC(=O)Nc1nc2cc(Oc3ccc(NC(=O)Nc4cc(F)ccc4F)cc3)ccc2[nH]1.Cl [GW701424]	5	0	0	37	42	0	0	36	0	0	–	–	–	–	–	–	–
[2H]C([2H])(c1cccc(C(F)(F)F)c1C)n1ccn2c(=O)nc(N3CCOCC3)cc12 [GSK2336394]	0	14	0	0	2	0	8	22	0	0	–	–	–	–	–	–	–
